Experimental data: PubChem BioAssay
Results with a measured potency or affinity are listed apart. Active and inactive are the calls of the source. The limit is not given here; nearly all actives have IC50 up to about 0.98 µM.

Each molecule was assayed against Calcium-dependent protein kinase 1 (Plasmodium falciparum (isolate 3D7)) (UniProt P62344) (assay: PfCDPK1 kinase inhibitors, biochemical, TCAMS library (AID 1159585;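 also: inhibitors leave more ATP so luminescence rises with inhibition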)). Settings: recombinant PfCDPK1, Kinase-Glo ATP depletion luminescence.
Calcium-dependent protein kinase 1 (Plasmodium falciparum (isolate 3D7)), sequence (P62344 whole entry, looked up): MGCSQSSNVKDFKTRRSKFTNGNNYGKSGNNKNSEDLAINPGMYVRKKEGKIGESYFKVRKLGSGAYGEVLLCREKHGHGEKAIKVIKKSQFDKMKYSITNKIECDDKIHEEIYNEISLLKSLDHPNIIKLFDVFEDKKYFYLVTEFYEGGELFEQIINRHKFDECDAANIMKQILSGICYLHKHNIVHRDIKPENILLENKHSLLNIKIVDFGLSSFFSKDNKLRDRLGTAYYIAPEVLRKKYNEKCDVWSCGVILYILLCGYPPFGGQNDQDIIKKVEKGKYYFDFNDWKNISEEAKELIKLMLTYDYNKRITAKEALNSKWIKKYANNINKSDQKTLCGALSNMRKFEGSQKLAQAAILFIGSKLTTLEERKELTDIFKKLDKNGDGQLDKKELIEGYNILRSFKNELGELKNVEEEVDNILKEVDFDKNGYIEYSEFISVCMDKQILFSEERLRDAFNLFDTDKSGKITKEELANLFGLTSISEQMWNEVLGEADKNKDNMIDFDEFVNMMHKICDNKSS

| SMILES | outcome |
| --- | --- |
| COc1ccc2nccc(N3CCC(SCCNS(=O)(=O)c4ccc5c(c4)OCCO5)C3)c2n1 (stereo not given) | inactive |
| CCc1c(CCNCCCCCCNCCc2ccc([N+](=O)[O-])cc2)ccc(OC)c1OC | inactive |
| CCOC(=O)c1cnc2c(OC)cc(OC)c(Cl)c2c1Nc1ccccc1 | inactive |
| O=C(Nc1ccc(Cl)cc1)Nc1cccc(CCNCc2ccccc2)c1 | inactive |
| Nc1nc2c(ncn2OC[C@H]2COP(=O)(O)CO2)c(=O)[nH]1 | inactive |
| Fc1ccc(Nc2ccnc3cc(-c4cccc(CN5CCCCC5)c4)ccc23)c(Cl)c1 | inactive |
| COc1ccc(NC(=O)[C@H](CC(C)C)Nc2cc(C)nc(NCCc3cccs3)n2)cc1 | inactive |
| NC(=O)c1cccc(CNC(=O)NC[C@H]2CN(Cc3ccc(Cl)c(Cl)c3)CCO2)c1 | inactive |
| O=C(NC1CC1)c1ccc2cc(C(=O)N3Cc4ccccc4C(c4ccccc4)C3)ccc2c1 (stereo not given) | inactive |
| O=C(Nc1ccc(OC2CCN(Cc3ccc(F)cc3)CC2)c(Cl)c1)c1ccsc1 | inactive |
| CN(C)Cc1cc(Nc2ccnc3cc(Cl)ccc23)ccc1O | inactive |
| O=C(Cc1ccc(NC(=O)c2ccc(O)c(-c3ccc(Cl)c(Cl)c3)c2)cc1)NCc1cccc(C(F)(F)F)c1 | inactive |
| COc1ccc(CNC2CCN(C)CC2)cc1-c1ccc(S(=O)(=O)NCc2ccccc2)cc1 | inactive |
| CC(C)=CCc1c(-c2ccc(O)cc2O)oc2c3c(cc(O)c2c1=O)OC(C)(C)C=C3 | inactive |
| COc1ccc2ncc(F)c(NC(=O)C3CCC(NCc4cc5cc(F)cc(F)c5[nH]4)CC3)c2n1 (stereo not given) | inactive |
| O=C(NCc1cccs1)[C@H](Cc1ccccc1)Nc1ccnc(NCCc2ccc(F)cc2)n1 | inactive |
| CCc1ccc(NC(=O)c2ccc(CN3CCCN(CC4CCCCC4)CC3)cc2)cc1 | inactive |
| O=C(NCc1ccc(F)cc1)Nc1ccc(-c2cccc(-c3nc4ccc(C(F)(F)F)cc4[nH]3)c2)cc1 | inactive |
| Cc1nc2ccc(NC(=O)c3cc(S(=O)(=O)N(C)C)ccc3Cl)cc2s1 | inactive |
| Cc1cc(N[C@@H](Cc2ccccc2)C(=O)NCCOc2ccccc2)nc(NCCc2ccc(F)cc2)n1 | inactive |

| SMILES | outcome |
| --- | --- |
| COc1c(C(=O)NC2CCN(Cc3ccccc3)C2)cnc2ccccc12 (stereo not given) | inactive |
| O=C(c1cccc(-c2cccc(-c3nc4ccccc4[nH]3)c2)c1)N1CCCCC1CN1CCC(O)C1 (stereo not given) | inactive |
| Cc1cc(F)ccc1Nc1nc(N(C)c2ccccc2)c2cccc(OCCO)c2n1 | inactive |
| CCC(C)(C)n1c(C)cc2c3c(N)nc(N)nc3ccc21 | inactive |
| Nc1cccc(CNCc2ccc(-c3cccc(-c4nc5ccc(F)cc5[nH]4)c3)cc2)c1 | inactive |
| CN(C)Cc1c(O)ccc2[nH]c(-c3ccc(F)cc3F)nc12 | inactive |
| CO/C(=C/C=C/c1cc2cc(Cl)c(Cl)cc2[nH]1)C(=O)NC1CC(C)(C)N(C)C(C)(C)C1 | inactive |
| O=C(Nc1cccc(Cl)c1Cl)N1CCc2cc3nccc(N4CCN5CCC[C@H]5C4)c3cc21 | inactive |
| N#Cc1ccc(N(CCOC(=O)c2ccc(Br)s2)Cc2ccccc2C(F)(F)F)cc1C(F)(F)F | inactive |
| Clc1cc(Nc2ncnc3sc(C#Cc4ncc[nH]4)cc23)ccc1OCc1ccccn1 | inactive |
| COc1ccc2nccc([C@@H](O)CN3CCC(NCCOc4ccccc4C(F)(F)F)CC3)c2c1 | inactive |
| Cc1onc(-c2ccccc2Cl)c1C(=O)Nc1cc(Cl)c(Cl)cc1Cl | inactive |
| COc1ccc(C(=O)Nc2ccc3nc(N4CCCCC4)cc(C)c3c2)cc1[N+](=O)[O-] | inactive |
| CCCCCCNc1cc(C)nc2ccc(OC)cc12 | inactive |
| COc1ccc(CN2CCCN(Cc3cccc(NC(=O)c4ccc(Cl)c(Cl)c4)c3)CC2)cc1 | inactive |
| CC1=C(C(=O)OCCOCc2ccccc2)C(c2ccccc2C(F)(F)F)C(C(=O)OCCOCc2ccccc2)=C(C)N1 | inactive |
| CCOC(=O)c1ccc(N=C2SC(=Cc3cc(Br)ccc3O)C(=O)N2C)cc1 | inactive |
| O=S(=O)(Nc1cccc(CCN2CCCCC2CCN2CCCC2)c1)c1ccc(Oc2ccccc2)cc1 (stereo not given) | inactive |
| O=C(NCc1ccc(Cl)c(Cl)c1)[C@H]1CNCCN1C(=O)c1ccccc1 | inactive |
| N#Cc1cccc(NC(=O)Nc2cccc(-c3cccc(-c4nc5ccc(C(F)(F)F)cc5[nH]4)c3)c2)c1 | inactive |
